Assay results from PubChem BioAssay (NCATS).
Records with an inconclusive call do not appear. A number with no mark means an inactive call. Activity calls are given as the source filed them. Calls come from the whole dose curve; as a rule, active = well fitted curve in the direction sought with a large enough effect; inconclusive = small, poorly fitted or top-dose-only effect, or another doubt; inactive = no such curve, though single readings can be large or run the other way. Numbered stars: 1 amine (or outer) side, 2 acyl side, 3 side chain; on linkers, the order of the positions; unused ones are H or OH. Bridge positions count the residues as written; N and C are the ends. Square brackets hold non-standard residues; d marks the D form. Peptide text beside a SMILES is read from it. * marks the point of attachment. ξ: configuration not given here. Phe(3R-OH) = O=C([C@@H](N[*:1])[C@H](O[*:3])c1ccccc1)[*:2]; NMeTrp(4-OMe) = CN[C@@H](Cc1c[nH]c2cccc(OC)c12)C(=O)O; X4 = O=C(C1CC2(c3ccc(O)cc3)c3ccccc3NC2N1[*:1])[*:2]; ξThr(3R)(O-yl) = C[C@@H](O[*:3])C(N[*:1])C(=O)[*:2]; NMeThr(3ξ) = CN[C@H](C(=O)O)C(C)O; ξW = NC(Cc1c[nH]c2ccccc12)C(=O)O; NMeL = CN[C@@H](CC(C)C)C(=O)O; NMeV = CN[C@H](C(=O)O)C(C)C; ξIle = CC[C@H](C)C(N)C(=O)O; ξY = NC(Cc1ccc(O)cc1)C(=O)O; Octanoyl = CCCCCCCC(=O)*; ξV = CC(C)C(N)C(=O)O
Potency is the fitted concentration of half-maximal effect.

Assay: HPAF-II 12hr Apoptosis Induction qHTS against the NCATS CANVASS Library (AID 1347358); for caspase activation: 0% is about no effect
Details: HPAF-II caspase-3/7 Caspase-Glo luminescence; series mostly up to 46.1 µM; caspase activation: at the top concentration
Source text: Natural products and their derivatives continue to be wellsprings of nascent therapeutic potential. However, many laboratories have limited resources for biological evaluation, leaving their previously isolated or synthesized compounds largely or completely untested. To address this issue, the Canvass library of natural products was assembled (https://tripod.nih.gov/canvass), in collaboration with academic and industry researchers, for quantitative high-throughput screening (qHTS) across a diverse set of cell-based and biochemical assays. The pure (>85% purity by liquid chromatography/mass spectrometry [LC/MS]) Canvass library of 346 natural products were submitted by 45 academic laboratories and companies around the world. We collected pure natural products to circumvent deconvolution and structure elucidation due to time and resource limitations. The library was formatted into 1536-well plates and evaluated in 50 qHTS (in an 11-pnt concentration series) bioassays with broad scope of disease-relevant mechanisms. The resulting data set from 50 different assays was then systematically analyzed to identify overall trends and specific natural products with interesting biological activities. Reported herein are the results of each individual qHTS and their corresponding assay protocol. The Caspase-Glo (R) (Promega) is a homogeneous, luminescent assay that measures caspase activity. The detection substrate contains tetrapeptide sequence DEVD in an "add-mix-measure" format. The reagent generates a luminescent signal produced by a thermostable luciferase. The luminescence is proportional to the amount of caspase activity in the assay reaction. National Center for Advancing Translational Sciences (NCATS), Rockville, MD National Institute of Health (NIH), Bethesda, Maryland
Cancer Cell Apoptosis Assay 1. In a 1536 well, white solid bottom tissue culture plates (Corning 7494), HPAF-II cancer cells in DMEM + 10% FBS + 1% P/S media were dispensed in each well at a final concentration of 500 cells / well (5uL volume) using the Multidrop Combi (Thermo Fisher Scientific) dispenser. 2. Compounds were pin transferred (~23nL volume) via Wako Pin-tool (Wako Automation, Richmond VA) equipped with a 1536 pin head. The assay plates were treated with compounds in a concentration series with a final concentration range of 0.17nM to 103uM. 3. Doxorubicin was used as a control in a 16pnt titration (1mM; 1:2 dilution; 16-points; n = 2; column 3, rows 1 - 32) and was pin transferred via Wako Pin-tool equipped with a 1536 pin head. The final concentration range of doxorubicin is 0.1nM - 4uM. 4. The assay plates were incubated for 12 hours at 37 degrees C/5% CO2/95% Rh. 5. 3uL Caspase-Glo 3/7 (R) (Promega) detection reagent was then added to the assay plates (columns 2 - 48, rows 1 - 32) and incubated at room temperature, covered from light, for 15 min. 6. Luminescence signal was acquired via the ViewLux plate reader (PerkinElmer) using a clear filter, 20 second exposure and 2x binning settings.
For `O=c1cc(-c2ccc(O)c(O[C@@H]3O[C@H](CO)[C@@H](O)[C@H](O)[C@H]3O)c2)oc2cc(O[C@@H]3O[C@H](CO)[C@@H](O)[C@H](O)[C@H]3O)cc(O)c12`, the “caspase activation” value was -4.64%.
For `O=C1c2c(O)cc(O)cc2O[C@@H](c2ccc(O)cc2)[C@@H]1c1c(O)cc(O)c2c(=O)cc(-c3ccc(O)c(O)c3)oc12`, the “caspase activation” value was 4.92%.
With `CCCCCC[C@H](CCCCC[C@@H](O)C(N)=O)OC(=O)[C@@H]1CC=CN1C(=O)c1ccccc1O` the “caspase activation” value was 4.9%.
In the case of `O=Cc1ccc2n1C[C@@]1(OC2)O[C@H](CO)[C@@H](O)[C@@H]1O`, the “caspase activation” value was 2.42%.
With `C=CC(C)(C)C(=O)[C@@H](C)[C@@H]1CC[C@](C)(C=C)O1` the “caspase activation” value was 0.351%.
In the case of `CN1C(=O)[C@]23SS[C@@]1(C)C(=O)N2[C@H]1Nc2ccccc2[C@]1(c1c[nH]c2ccccc12)[C@@H]3O`, the Potency was 590 nM (active).
With `CCCCCCCC(=O)N[C@@H](CC(C)C)C(=O)N[C@H](C=O)CCC(=O)O` (Octanoyl-Leu-Glu-aldehyde) the “caspase activation” value was -0.671%.
In the case of `CC[C@H](C)[C@H](NC(=O)C(Cc1ccc(O)cc1)NC(=O)C(Cc1c[nH]c2ccccc12)NC(=O)[C@H](C)N)C(=O)N1C(C(=O)NC(Cc2ccc(O)cc2)C(=O)O)CC2(c3ccc(O)cc3)c3ccccc3NC12` (stereo not given in full) (H-A[ξW][ξY]I[X4][ξY]-OH), the “caspase activation” value was -1.58%.
For `C=C(C)[C@@H]1CC[C@]2(C)CC[C@]3(C)[C@H](CC[C@@H]4[C@@]5(C)CC[C@H](O)C(C)(C)[C@@H]5CC[C@]43C)[C@@H]12`, the Potency was “inactive”.
Compound `COc1ccc2oc3c(OC)c(OC)c(OC)c(OC)c3c(=O)c2c1` has a caspase activation of 5.91% [at 9.19 µM].
In the case of `CC(C)=CCC/C(C)=C/Cc1c(O)c(CC=C(C)C)c(O)c2c(=O)c3cc(O)ccc3oc12`, the “caspase activation” value was 14%.
With `CC(=O)[C@@H]1[C@@H](O)C[C@H]2[C@]3(C)CC[C@H]4C(C)(C)CCC[C@]4(CO)[C@H]3C[C@H]3OC(=O)[C@@H]1[C@@]32C` the “caspase activation” value was 1.07%.
With `CC1(C)CCC[C@]2(C)[C@@H]1CC[C@@]13C[C@@H](CC[C@H]12)C(C)(O)C3` (stereo not given in full) the “caspase activation” value was -1.81%.
In the case of `CC(=O)O[C@H]1CC[C@@]2(C)C(CC[C@]3(C)C2CC=C2C4CC(C)(C)CC[C@]4(C)CC[C@]23C)C1(C)C` (stereo not given in full), the “caspase activation” value was 1.83%.
In the case of `CC1=CC2=C[C@H](C)C[C@@]23OC(=C(C)C3=O)CC(C)(C)/C=C/C1=O`, the “caspase activation” value was -5.11%.
In the case of `COc1ccc(/C=C2\COc3cc(O)ccc3C2=O)cc1`, the “caspase activation” value was -8.98%.
In the case of `C=C1C[C@@]23C=CC(=O)[C@@](C)(CCC(=O)Nc4c(O)ccc(C(=O)O)c4O)C2C[C@@H]1C(O)C3` (stereo not given in full), the “caspase activation” value was 1.23%.
In the case of `CC12C[C@]3(O)O[C@@H](O1)[C@]1(COC(=O)c4ccccc4)[C@@H]3CC21OC1OC(CO)C(O)C(O)C1O` (stereo not given in full), the “caspase activation” value was 3.67%.
In the case of `C[C@@H](CCC[C@]1(C)C(=O)C=C[C@]23C[C@H]4C[C@H](O[C@@]4(C)C2)C31)C(=O)N[C@@H](CO)C(=O)O` (stereo not given in full), the “caspase activation” value was 2.13%.
With `CC[C@H](C)C(NC(=O)[C@@H](NC)C(C)C)C(=O)NC1C(=O)N(C)[C@@H](C(C)O)C(=O)N[C@@H](C(C)C)C(=O)N(C)[C@@H](CC(C)C)C(=O)NC(C(C)C)C(=O)N(C)[C@@H](C(C)C)C(=O)N(C)[C@@H](Cc2c[nH]c3cccc(OC)c23)C(=O)N[C@@H](C(C)C)C(=O)N[C@@H]([C@H](O)c2ccccc2)C(=O)N[C@@H](C(C)C)C(=O)O[C@@H]1C` (stereo partly drawn) (H-[NMeV][ξIle][ξThr(3R)(O-yl)][NMeThr(3ξ)]V[NMeL][ξV][NMeV][NMeTrp(4-OMe)]V[Phe(3R-OH)]V; ester 3-C) the “caspase activation” value was 3.05%.
In the case of `CC1(C)[C@H](Br)CC[C@]23C[C@]4(C)C(=O)CC12C[C@H]34`, the “caspase activation” value was 6.77%.
In the case of `C=C1C[C@@]23C=CC(=O)[C@@](C)(CCCC(C)C(=O)O)[C@@H]2C[C@@H]1CC3` (stereo not given in full), the “caspase activation” value was 0.181%.
With `COc1c(O)cc2oc(-c3ccccc3)cc(=O)c2c1O` the “caspase activation” value was -8.67%.
For `Cc1cc(O)cc2oc(C[C@H](C)O)cc(=O)c12`, the “caspase activation” value was 1.64%.
In the case of `Oc1ccc([C@H]2Oc3ccc(/C=C/c4cc(O)cc(O)c4)cc3C2c2cc(O)cc(O)c2)cc1` (stereo not given in full), the “caspase activation” value was -2.5%.
With `CC(O)/C=C/C1(O)C(C)(C)CC(O)CC1(C)O` (stereo not given) the “caspase activation” value was -2.11%.
In the case of `CO[C@@H]1C[C@@H](C[C@H]2CC[C@H](C)[C@H]([C@@H](C)C(=O)O)O2)O[C@]2(O[C@](C)([C@H]3CC[C@@](C)([C@@H]4O[C@@H]([C@H]5O[C@](C)(O)[C@H](C)C[C@@H]5C)C[C@@H]4C)O3)C[C@H]2C)[C@@H]1C`, the “caspase activation” value was 10.2%.
For `COc1ccc(CCCc2cc(O)c(OC)c(O)c2)c(O)c1O`, the “caspase activation” value was -3.93%.
For `O=Cc1ccc2n1C[C@@]1(C[C@H](O)[C@H](O)CO1)OC2`, the “caspase activation” value was -3.64%.
For `CC[C@@H]1C[C@@]2(CC)OC(=O)[C@@]3(CC)OC(=O)[C@@H]1[C@@H]23`, the “caspase activation” value was 2.02%.
For `CN1CCc2cc3c(c4c2[C@H]1[C@@H](O)c1ccccc1-4)OCO3`, the “caspase activation” value was -3.14%.
In the case of `OCc1ccc2ocnc2c1`, the “caspase activation” value was -3.39%.
With `C/C=C/c1cc(OC)c2c(c1)[C@@H](C)[C@H](c1ccc(O)c(OC)c1)O2` the “caspase activation” value was 2.4%.
For `O=C(OC1Cc2c(O)cc(O)cc2OC1c1cc(O)c(O)c(O)c1)c1cc(O)c(O)c(O)c1` (stereo not given), the “caspase activation” value was -1.64%.
For `C[C@@H]1C(=O)[C@]23CC[C@H]1C[C@]21O[C@H]2C(C)(C)C=CC(=O)[C@]23COC1=O`, the “caspase activation” value was -2.79%.
In the case of `C=C1[C@H]2CC[C@@]3(C=CC(=O)[C@@](C)(CCC(=O)Nc4c(O)ccc(C(=O)O)c4O)C3C2)[C@H]1O` (stereo not given in full), the “caspase activation” value was 2.45%.
For `CCC1=C2CCCN3C(=O)O[C@H]([C@H]1OC(C)=O)[C@H]23`, the “caspase activation” value was 0.66%.
In the case of `CS/C=C/C(N)=O`, the “caspase activation” value was -3.95%.
In the case of `CO[C@@H]1[C@H](O)[C@@H](C)O[C@@H](OC[C@@H]2C(C)OC(=O)/C=C/[C@H](C)C(O[C@@H]3O[C@H](C)CC4(OC(=O)O[C@@H]4C)C3O)[C@@H](C)CC(C)C(=O)CC[C@H]3OC23)[C@@H]1OC` (stereo not given in full), the “caspase activation” value was 4.22%.
For `CN1C(=O)C2C(N=CN2C)N(C)C1=O` (stereo not given), the “caspase activation” value was -2.48%.
